Compound activity deposited in PubChem BioAssay by National Center for Advancing Translational Sciences (NCATS).
Rows were chosen to be rich in hits. Some 9.3% of all compounds tested hit in one or more screens of this group.
NPC1 prom act = NPC1 promoter activation | Huh7 NPC1 promoter luciferase reporter, 24 h | Potency, µM (doses to about 9.22 µM), without a hit: at the highest dose activation, most hits filed as activators | hit rate 2.4% among 320,000; also: % of control where 0% means no effect; nearly all actives have a fitted effect of over 60% in size
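Quantitative HTS used a cell-based reporter: Huh7 cells stably bearing the NPC1 promoter upstream of luciferase were treated with compounds for 24 h, and promoter activation was read as luminescence.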
ELG1 genotox = inducers of genotoxicity in HEK293T ELG1-luciferase cells | AID 504466 | HEK293T ELG1-luciferase reporter, luminescence, 16 h | Potency, µM (highest dose often 46 µM), inactives show at the top dose activity change, positive = activation, hits mostly activators | hit rate 1.3% among 330,000; also: % of control where 0% means no effect; nearly all actives have a fitted effect of over 60% in size
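Genotoxic stress is detected as increased luminescence from luciferase-tagged ELG1 in HEK293T cells, measured with ONE-Glo after a 16 hr treatment at 37 °C.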
SMN2 splice enh = enhancers of SMN2 splice variant expression | AID 1458 | Potency, µM (top dose mostly 46.1 µM), for the others: at the top dose activity change, positive = activation, most hits filed as activators | HEK293 SMN2-luciferase splicing reporter, luminescence, 30-36 h | hit rate 2.8% among 210,000; also: % of control where 0% means no effect; nearly all actives have a fitted effect of over 55% in size
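HEK293 cells carry an SMN2 minigene-luciferase reporter in which exon 7 inclusion puts luciferase in frame. Cells were seeded at 2000 cells/well, attached for 10-12 hours, then exposed to compounds for 30-36 hours at 37C before ONE-Glo luminescence.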
ELG1 repair inh = inhibitors of ELG1-dependent DNA repair in HEK293T cells | Potency, µM (series often up to 46.1 µM), inactives show at the top dose activity change, negative = inhibition, most hits filed as inhibitors | HEK293T ELG1-luciferase reporter, luminescence, 16 h; DNA damage induced by 5-fluorouridine | hit rate 2.3% among 330,000; also: % is scaled to controls: 0 for no effect and ±100 for the full control effect; nearly all actives have a fitted effect of over 55% in size
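Reporter activity after DNA damage by 5-fluorouridine is monitored. Compound-treated cells incubate 16 hr at 37 °C, then ONE-Glo is added for 30 min before luminescence reading.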
FLuc modulator = inhibits or activates purified firefly luciferase, miR-21 counter-screen. P08659. Potency, µM (highest dose often 57.5 µM), inactives show top-dose activity change, negative = inhibition, most hits filed as inhibitors. purified FLuc, Km substrates, luminescence inhibition. hit rate 6.9% among 360,000;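 also: plate controls were vehicle for no effect and reference inhibitor for full effect; nearly all actives have a fitted effect of over 55% in size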
Target sequence (P08659 whole entry, looked up): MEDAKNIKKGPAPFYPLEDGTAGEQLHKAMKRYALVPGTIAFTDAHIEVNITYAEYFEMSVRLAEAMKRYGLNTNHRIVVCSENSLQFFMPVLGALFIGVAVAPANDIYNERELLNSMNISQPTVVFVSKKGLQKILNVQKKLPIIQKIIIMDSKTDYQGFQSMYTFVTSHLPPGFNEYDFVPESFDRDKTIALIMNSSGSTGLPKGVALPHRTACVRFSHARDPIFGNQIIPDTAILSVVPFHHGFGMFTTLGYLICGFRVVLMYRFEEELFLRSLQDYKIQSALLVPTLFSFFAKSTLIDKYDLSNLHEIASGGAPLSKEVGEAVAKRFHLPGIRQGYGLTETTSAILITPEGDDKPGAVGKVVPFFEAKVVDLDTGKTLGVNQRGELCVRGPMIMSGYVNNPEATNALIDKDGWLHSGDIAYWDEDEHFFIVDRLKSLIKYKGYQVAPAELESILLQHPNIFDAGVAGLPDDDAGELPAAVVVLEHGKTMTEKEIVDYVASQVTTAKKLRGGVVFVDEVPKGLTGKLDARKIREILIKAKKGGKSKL
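Purified P. pyralis luciferase, 10 nM final, with Km-level 10 uM D-luciferin and 10 uM ATP in 50 mM Tris acetate pH 7.5, 10 mM Mg acetate, 0.01% Tween-20, 0.05% BSA; 6-point qHTS titration about 60 µM downward; luminescence read.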
Rab9 promoter act = activators of Rab9 promoter | Potency, µM (series often up to 9.22 µM), for inactives: top-dose activation, negative = inhibition, actives largely listed as activators | Huh7 Rab9 promoter-luciferase reporter, luminescence, 24 h | hit rate 2.8% among 320,000; also: % of control where 0% means no effect; nearly all actives have a fitted effect of over 60% in size
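Stable Rab9-luc Huh7, 1500 cells/well, 2 h settle; cmpd in DMSO, 24 h, 37 °C/5% CO2; luciferase reagent 10 min RT; luminescence.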
Starred values were filed as active, the others as inactive; ? = inconclusive; · = no result given; [ ] = another dose, or the depositor's remark. Calls follow the shape of the dose curve; as a rule, active = well fitted curve in the direction sought with a large enough effect; inconclusive = small, poorly fitted or top-dose-only effect, or another doubt; inactive = no such curve, though single readings can be large; an effect the other way counts as inactive or inconclusive. Potency is read from the fitted curve at half-maximal effect.

SMILES | NPC1 prom act | ELG1 genotox | SMN2 splice enh | ELG1 repair inh | FLuc modulator | Rab9 promoter act
CCCn1c(C)nc2c(NCCN3CCCC3)nc(C)nc21 | · | · | -4% | · | · | ·
Cn1nc(-c2ccc(OCC(=O)Nc3ccccc3)cc2)c2ccccc2c1=O | -6% | -2% | -40% | ? | 1% | -1%
CCOC(=O)C1CCN(C(=O)c2cc3c(s2)-c2ccccc2OC3)CC1 | 27% | ? | · | ? | ? | ?
CC(=O)c1c(C)oc2ccc(N(C(C)=O)S(=O)(=O)c3cccc4cccnc34)cc12 | -27% | -6% | · | 5.8µM* | -3% | -24%
CC(=O)c1sc(NC(=O)c2ccc(F)cc2)nc1-c1ccccc1 | ? | ? | ? | ? | ? | 26%
O=C(CNC(=O)c1ccccc1Cl)c1ccccc1 | 2.8µM* | 9.2µM* | · | ? | 11µM* | 0.4µM*
O=C(c1cccc(Cl)c1)N1CCN(c2ccccn2)CC1 | 1% | 1% | -3% | 7% | -2% | -3%
CCOC(=O)N1CCc2c(sc(NCc3cccc(F)c3)c2C(=O)Nc2ccc(OC)cc2OC)C1 | · | · | · | · | 15µM* | ·
CC(=O)n1nc(-c2ccc(C)cc2)nc1NCc1ccco1 | 2.5µM* | ? | ? | ? | 1% | 3.5µM*
CNC(=S)N1N=C(c2ccc(Br)cc2)CC1c1ccc(Br)cc1 (configuration not stated) | -3% | -2% | -5% | 5.8µM* | -1% | -3%
COc1ccc(/C=N/n2c(SC)nnc2-c2ccccc2)c(OC)c1OC | -33% | 3% | 14µM* | 8.2µM* | -5% | -14%
CCN(CC)c1ccc(/C=N/NC(=O)c2ccco2)cc1 | ? | 5.8µM* | 1.6µM* | ? | 1.5µM* | ?
COc1ccc(N2CCN(CC(O)c3c[nH]c4ccc(OC)cc34)CC2C)cc1 (configuration not stated) | 0% | -3% | -3% | 23µM* | 0% | -3%
COc1cccc(N2CC(NC(=O)c3ccco3)CC2=O)c1 (configuration not stated) | · | · | · | · | -5% | ·
Cc1ccc(C(=O)NCC(c2cccs2)S(=O)(=O)c2ccccc2)cc1C (configuration not stated) | · | · | · | · | -11% | ·
Cc1cc(/C=C(\C#N)C(=O)NCc2cccs2)c(C)n1-c1ccccc1F | 3.5µM* | ? | -29% | ? | 2.1µM* | 3.5µM*
CC#CCN1c2ccccc2[C@]23C[C@@H](C(=O)OC)N(S(=O)(=O)CCCC)C2=NC(C(=O)OC)=C(C(=O)OC)[C@H]13 | · | · | -8%[9.22 µM] | · | · | ·
Cc1c(Cl)cccc1N(CC(=O)NC(C)c1ccccc1)S(C)(=O)=O (configuration not stated) | 16% | -4% | · | -2% | 2% | -2%
Cc1ccc(C(=O)Oc2oc(-c3ccco3)nc2C=Nc2ccccc2)cc1 | 29% | 14% | 23% | ? | 15µM* | ?
O=C(CN1C(=O)/C(=C\C=C\c2ccccc2)SC1=S)Nc1ccc(F)cc1 | 0% | 4% | 4.5µM* | ? | -6% | 1%
Cc1ccccc1C(=O)Nc1cccc(NC(=O)c2ccc(C(C)(C)C)cc2)c1 | · | · | ? | · | 0.76µM* | ·
O=C(COc1ccc2cc(-c3ccccc3)c(=O)oc2c1)NCC1CCC(C(=O)O)CC1 (configuration not stated) | -1% | 9% | · | ? | 6µM* | 2%
CCCc1cnc2c(c1SCc1cccc(C)c1)c(=O)n(C)c(=O)n2C | · | · | · | · | -1% | ·
Cc1ccc(-n2nc(-c3ccc(N)cc3)cc2N)cc1 | ? | ? | 11µM* | ? | 19µM* | ?
CCOc1ccc(-c2cccc(NS(=O)(=O)c3ccccc3[N+](=O)[O-])c2)nn1 | 13% | -1% | · | ? | 3% | 1%
SMILES | NPC1 prom act | ELG1 genotox | SMN2 splice enh | ELG1 repair inh | FLuc modulator | Rab9 promoter act
CC(=O)Nc1ccc(C(=O)OCC(=O)N(Cc2ccccc2)C(C)(C)C)cc1 | 2% | -2% | -3% | 0% | 6% | 1%
CCOc1ccc(/C=C/C2=NNC(=O)CC2)cc1 | ? | 18µM* | 11µM* | ? | 15µM* | ?
O=C(CNC(=O)c1cccs1)OCc1ccc(Br)cc1 | 1% | -3% | · | 2% | 2% | 4%
O=C(Cn1cnc2ccc(Cl)cc2c1=O)NC1CCS(=O)(=O)C1 (configuration not stated) | -3% | 0% | · | 10% | -1% | -2%
COc1ccc(C(=O)NNC(=S)Nc2ccccc2)cc1 | 2.5µM* | ? | 11µM* | ? | 11µM* | 0.56µM*
CCOc1ccc(CNC(=O)CCn2c(=O)c3cccn3c3cccnc32)cc1 | · | · | · | · | -5% | ·
COc1ccc(-c2coc3c2c(C)cc2oc(=O)c(CC(=O)O)c(C)c23)cc1 | · | · | 16% | · | 7.6µM* | ·
C=CCOc1c(/C=N\NC(N)=O)cccc1OC | -9% | 1% | · | 0% | -1% | 0%
O=C1N=c2ccccc2=C1c1sc(Nc2ccc(O)cc2)nc1O | 1% | -13% | 9% | ? | ? | -1%
COc1ccc(C2CC(c3ccccc3)=NN2S(=O)(=O)c2ccccc2)c(OC)c1 (configuration not stated) | 5% | -1% | 13% | 13% | 3% | -1%
C/C(=N\NC(=O)c1ccc(F)cc1)c1cccc(NC(=O)c2cccc(F)c2)c1 | 5% | -8% | · | -10% | -18% | 5%
Cc1cc(NC(=O)c2ccc(Cl)cc2)ccc1NC(=O)c1ccccc1Cl | 4% | -6% | · | 5% | 12µM* | 16%
CCc1ccc(NC(=O)c2cnn(-c3ccccc3)c2C)cc1 | 0.5µM* | ? | 5.6µM* | ? | 0.67µM* | 0.56µM*
Cc1ccc(S(=O)(=O)Cc2ccc(C(=O)N3CCN(c4ccccn4)CC3)o2)cc1 | -1% | -11% | 6% | ? | 0% | -2%
CC(=O)c1csc(Nc2ccccc2Cl)n1 | 3.2µM* | ? | · | ? | 19µM* | 2.8µM*
Cc1c(Cl)cccc1N1CC(c2nc3ccccc3n2Cc2ccccc2F)CC1=O (configuration not stated) | · | · | -1% | · | -4% | ·
O=C(NCC(O)c1ccccc1)c1cccs1 (configuration not stated) | 2.5µM* | ? | · | ? | 17µM* | ?
Cc1ccc(C(=O)O)cc1NC(=S)NC(=O)c1ccc(COc2ccccc2)cc1 | 2% | 1% | · | 22% | 12µM* | 7%
